# Structures can show the parent of a compound that is named as a salt.
# Tested on: S. cerevisiae NKY1551 his4x/his4B, sporulating;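 active = HIS4 sensitivity z-score above 5 vs DMSO controls; inactive = score 5 or below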
# Experiment: HIS4 meiotic recombination assay sensitivity score (z-score vs DMSO controls); higher = stronger inhibition of sporulation/recombination, active = hit call of the paper
# Experimental: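 NIH Clinical Collection compounds were added 1:100 from stock (about 100 µM final) to S. cerevisiae. Growth: average doubling time (AvgG) over 24 h of BY4741 (wild-type) or AD1-9 (drug-efflux-pump deficient) in rich media. HIS4: the his4x/his4B heteroallelic recombination reporter strain (SK1) was sporulated 5 h with compound at 30°C, then colony density was read on -his plates after 48 h. Sensitivity score = (compound − mean of 8 DMSO controls)/SD of DMSO controls. Hit cutoffs are >2 for growth and >5 for sporulation.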
row,SMILES,HIS4 meiotic recombination assay sensitivity score
1,"O=C(CCCN1CC=C(n2c(=O)[nH]c3ccccc32)CC1)c1ccc(F)cc1 [Droperidol] (stock concentration (mM, diluted 1:100): 10)",-0.15 (inactive)
2,"CCOC(=O)C1=C(C)NC(C)=C(C(=O)OC)C1c1cccc([N+](=O)[O-])c1 (stereo not given) [Nitrendipine] (stock concentration (mM, diluted 1:100): 10)",1.41 (inactive)
3,"CN(CCO)CC(O)Cn1cnc2c1c(=O)n(C)c(=O)n2C (stereo not given) [Xanthinol nicotinate] (stock concentration (mM, diluted 1:100): 10)",-0.61 (inactive)
4,"CC(=O)NC[C@H]1CN(c2ccc(N3CCOCC3)c(F)c2)C(=O)O1 [Linezolide] (stock concentration (mM, diluted 1:100): 10)",-0.83 (inactive)
5,"O=C(O)c1cc(/N=N/c2ccc(S(=O)(=O)Nc3ccccn3)cc2)ccc1O [Sulfasalazine] (stock concentration (mM, diluted 1:100): 10)",-0.54 (inactive)
6,"CCS(=O)(=O)CCn1c([N+](=O)[O-])cnc1C [Tinidazole] (stock concentration (mM, diluted 1:100): 10)",-1.77 (inactive)
7,"COc1cc(/C=C/c2ccc(O)cc2)cc(OC)c1 [Pterostilbene] (stock concentration (mM, diluted 1:100): 10)",-0.31 (inactive)
8,"CC(C(=O)O)c1ccc(-c2ccccc2)c(F)c1 (stereo not given) [Flurbiprofen] (stock concentration (mM, diluted 1:100): 11.4)",-0.16 (inactive)
9,"O=C1c2c(O)cc(O)cc2OC(c2ccc(O)c(O)c2)C1O (stereo not given) [Taxifolin] (stock concentration (mM, diluted 1:100): 10)",-0.97 (inactive)
10,"COCCCC/C(=N\OCCN)c1ccc(C(F)(F)F)cc1 [Fluvoxamine] (stock concentration (mM, diluted 1:100): 7.7)",8.08 (active)
11,"CN(C)CCCSc1ccccc1NC(=O)/C=C/c1ccccc1 [Cinanserin] (stock concentration (mM, diluted 1:100): 10)",7.73 (active)
12,"NC(N)=NC(=O)c1nc(Cl)c(N)nc1N (stock concentration (mM, diluted 1:100): 8.2)",2.44 (inactive)
13,"CNCC[C@H](Oc1cccc2ccccc12)c1cccs1 [Duloxetine] (stock concentration (mM, diluted 1:100): 10)",-1.33 (inactive)
14,"O=C(CCCN1CCC(O)(c2ccc(Cl)cc2)CC1)c1ccc(F)cc1 [Haloperidol] (stock concentration (mM, diluted 1:100): 10)",7.67 (active)
15,"COC(=O)C1=C(C)NC(C)=C(C(=O)OC2CCCN(Cc3ccccc3)C2)C1c1cccc([N+](=O)[O-])c1 (stereo not given) [Benidipine hydrochloride] (stock concentration (mM, diluted 1:100): 6)",-1.2 (inactive)
16,"CC(C)/N=c1\cc2n(-c3ccc(Cl)cc3)c3ccccc3nc-2cc1Nc1ccc(Cl)cc1 [Clofazimine] (stock concentration (mM, diluted 1:100): 10)",-1.5 (inactive)
17,"Cn1nnc2c(C(N)=O)ncn2c1=O [Temozolomide] (stock concentration (mM, diluted 1:100): 10)",-0.54 (inactive)
18,"OCCOCCN1CCN(C2=Nc3ccccc3Sc3ccccc32)CC1 [Quetiapine hemifumarate] (stock concentration (mM, diluted 1:100): 7.7)",5.3 (active)
19,"CC(=O)O[C@]1(C(C)=O)CC[C@H]2[C@@H]3C=C(C)C4=CC(=O)CC[C@]4(C)[C@H]3CC[C@@]21C [Megestrol acetate] (stock concentration (mM, diluted 1:100): 10)",-2.67 (inactive)
20,"CC(C)(C)NC(=O)[C@H]1CC[C@H]2[C@@H]3CC[C@H]4NC(=O)C=C[C@]4(C)[C@H]3CC[C@]12C [Finasteride] (stock concentration (mM, diluted 1:100): 10)",3.09 (inactive)

row,SMILES,HIS4 meiotic recombination assay sensitivity score
1,"CC(=O)[C@]1(O)Cc2c(O)c3c(c(O)c2[C@@H](O[C@H]2C[C@H](N)[C@H](O)[C@H](C)O2)C1)C(=O)c1ccccc1C3=O [Idarubicin hydrochloride] (stock concentration (mM, diluted 1:100): 9.3)",-2.94 (inactive)
2,"CCN1CCC[C@H]1CNC(=O)c1c(O)c(Cl)cc(Cl)c1OC [Raclopride] (stock concentration (mM, diluted 1:100): 10)",-0.66 (inactive)
3,"CCCN1CCCC[C@H]1C(=O)Nc1c(C)cccc1C [Ropivacaine hydrochloride] (stock concentration (mM, diluted 1:100): 7.7)",2.62 (inactive)
4,"O=C(O[C@@H]1C[C@@H]2C[C@H]3C[C@H](C1)N2CC3=O)c1c[nH]c2ccccc12 [Dolasetron mesylate] (stock concentration (mM, diluted 1:100): 10.4)",-3.34 (inactive)
5,"CCCCCCCCCCC[C@@H](C[C@@H]1OC(=O)[C@H]1CCCCCC)OC(=O)[C@H](CC(C)C)NC=O [Orlistat] (stock concentration (mM, diluted 1:100): 10)",-1.52 (inactive)
6,"CN1CCC(=C2c3ccccc3CC(=O)c3sccc32)CC1 [Ketotifen fumarate] (stock concentration (mM, diluted 1:100): 8.9)",2.1 (inactive)
7,"CS(=O)(=O)c1ccc(-c2cc(Br)sc2-c2ccc(F)cc2)cc1 (stock concentration (mM, diluted 1:100): 10)",1.98 (inactive)
8,"CN(C)CCOC(C)(c1ccccc1)c1ccccn1 (stereo not given) [Doxylamine succinate] (stock concentration (mM, diluted 1:100): 10)",1.01 (inactive)
9,"Nc1nc(Cl)nc2c1ncn2[C@H]1C[C@H](O)[C@@H](CO)O1 [2-Chloro-2-Deoxyadenosine] (stock concentration (mM, diluted 1:100): 10)",-1.07 (inactive)
10,"COc1ccc2[nH]c([S+]([O-])Cc3ncc(C)c(OC)c3C)nc2c1 (stereo not given) [Omeprazole] (stock concentration (mM, diluted 1:100): 10)",-1.05 (inactive)
11,"CN(C)CCc1c[nH]c2ccc(Cn3cncn3)cc12 [Rizatriptan benzoate] (stock concentration (mM, diluted 1:100): 10)",-0.35 (inactive)
12,"COc1cc2c(cc1OC)C(=O)C(CC1CCN(Cc3ccccc3)CC1)C2 (stereo not given) [Donepezil] (stock concentration (mM, diluted 1:100): 9.1)",0.42 (inactive)
13,"CN(Cc1cnc2nc(N)nc(N)c2n1)c1ccc(C(=O)N[C@@H](CCC(=O)O)C(=O)O)cc1 [Methotrexate] (stock concentration (mM, diluted 1:100): 14.6)",0.19 (inactive)
14,"CC(C)c1ccc2c(c1)c(SC(C)(C)C)c(CC(C)(C)C(=O)O)n2Cc1ccc(Cl)cc1 [Tocris-1311] (stock concentration (mM, diluted 1:100): 10)",-0.42 (inactive)
15,"CC[C@H]1OC(=O)[C@H](C)C(=O)[C@H](C)[C@@H](O[C@@H]2O[C@H](C)C[C@H](N(C)C)[C@H]2O)[C@](C)(OC)C[C@@H](C)C(=O)[C@H](C)[C@H]2N(CCCCn3cnc(-c4cccnc4)c3)C(=O)O[C@]12C [Telithromycin] (stock concentration (mM, diluted 1:100): 10)",0.14 (inactive)
16,"C[C@@H]1CN(CCCn2c3ccccc3c3ccccc32)C[C@H](C)N1 [Rimcazole] (stock concentration (mM, diluted 1:100): 10.1)",-2.16 (inactive)
17,"COc1cc(C[C@@H](CO)[C@H](CO)Cc2ccc(O)c(OC)c2)ccc1O [Secoisolariciresinol] (stock concentration (mM, diluted 1:100): 10)",-0.73 (inactive)
18,"N[C@@H]1CONC1=O [D-Cycloserine] (stock concentration (mM, diluted 1:100): 10)",-5.18 (inactive)
19,"CC(C)C[C@H](NC(=O)[C@@H](COC(C)(C)C)NC(=O)[C@H](Cc1ccc(O)cc1)NC(=O)[C@H](CO)NC(=O)[C@H](Cc1c[nH]c2ccccc12)NC(=O)[C@H](Cc1cnc[nH]1)NC(=O)[C@@H]1CCC(=O)N1)C(=O)N[C@@H](CCCNC(=N)N)C(=O)N1CCC[C@H]1C(=O)NNC(N)=O [Goserelin acetate] (stock concentration (mM, diluted 1:100): 9.6)",-1.25 (inactive)
20,"CN1CCN(c2nc3cc(C(F)(F)F)ccc3n3cccc23)CC1 (stock concentration (mM, diluted 1:100): 10)",-0.17 (inactive)
